Screens from PubChem.
S2 tox: reduces viability in counter-screen for ATXN expression inhibitors | 400,000 tested, 0.49% active | Potency, µM (titrated, usually from 56.7 µM), hits mostly cytotoxic | S2 cells (HEK-293 line with an ATXN2-luciferase reporter) viability, CellTiter-Fluor protease fluorescence, 24 h; also: nearly all actives have a fitted effect of over 40% in size
HepG2 tox: HepG2 cytotoxicity, counter-screen for TGF-b inhibitors. HepG2 CAGA-GFP viability, ATP luminescence, 18 h. Potency, µM (titrated, usually from 46.1 µM), usual class: cytotoxic. 410,000 tested, 0.76% active. AID 588856
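HepG2 CAGA-GFP cells (1000/well, DMEM with 1% FBS) received compound, then TGF-beta at 500 pg/mL final, and were incubated 18 hours at 37 degrees C. Viability was read by CellTiter-Glo luminescence. Media-only wells were set as complete cell-killing and DMSO as no toxicity.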
TGFb inhibitor: blocks TGF-b signaling; HepG2 CAGA-GFP TGF-b/SMAD3 reporter, GFP fluorescence, 18 h; TGF-beta stimulated, 500 pg/mL final; Potency, µM (doses to about 46.1 µM), hits mostly inhibitors; 410,000 tested, 1.2% active; AID 588855; also: nearly all actives have a fitted effect of over 65% in size
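TGF-beta reporter screen: HEPG2 CAGA-GFP, 1% FBS, 500 pg/mL TGF-beta final, 18 h; per-cell GFP summed per well; curves fitted and categorized by class.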
Gal4-VP16 FLuc: Gal4-VP16 reporter inhibition counter-screen; Drosophila S2 Gal4-VP16 UAS-luciferase, luminescence, 20 h; Potency, µM (highest dose often 53.6 µM), usual class: inhibitors; 310,000 tested, 3.5% active;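 also: Gal4-VP16 expression switched on by copper sulfate through the metallothionein promoter; nearly all actives have a fitted effect of over 50% in size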
RORg inh: blocks mouse ROR gamma transcriptional activity. AID 2551. 310,000 tested, 5.4% active. Potency, µM (top dose mostly 53.6 µM), most hits filed as inhibitors. Drosophila S2 Gal4-RORgamma UAS-luciferase reporter, 20 h; also: nearly all actives have a fitted effect of over 60% in size
Target sequence (P51450 whole entry, looked up, the tested form may be a part): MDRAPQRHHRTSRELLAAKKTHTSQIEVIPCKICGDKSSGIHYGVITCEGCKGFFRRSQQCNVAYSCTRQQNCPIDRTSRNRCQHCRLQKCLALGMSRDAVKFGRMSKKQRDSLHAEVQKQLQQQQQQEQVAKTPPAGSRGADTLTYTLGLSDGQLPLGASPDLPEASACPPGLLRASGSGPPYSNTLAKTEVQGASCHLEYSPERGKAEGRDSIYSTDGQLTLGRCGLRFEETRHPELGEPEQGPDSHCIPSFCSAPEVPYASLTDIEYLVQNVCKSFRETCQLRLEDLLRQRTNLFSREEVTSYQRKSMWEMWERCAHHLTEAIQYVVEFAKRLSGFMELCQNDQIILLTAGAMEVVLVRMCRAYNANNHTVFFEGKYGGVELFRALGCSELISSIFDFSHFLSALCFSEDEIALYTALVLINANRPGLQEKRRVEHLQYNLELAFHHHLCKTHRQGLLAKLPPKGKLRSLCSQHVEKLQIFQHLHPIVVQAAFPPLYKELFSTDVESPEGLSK
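In this cell-based reporter format, copper sulfate (700 uM final) drives Gal4–ROR gamma fusion expression from a metallothionein promoter in Drosophila Schneider cells; compounds preincubated 1 hr, reporter read after 20 hr at ambient temperature.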
ATXN2 expr inh: ATXN2 expression inhibition. HEK-293 ATXN2-luciferase reporter, luminescence, 24 h. Potency, µM (titrated, usually from 57 µM), usual class: inhibitors. 360,000 tested, 0.72% active; also: nearly all actives have a fitted effect of over 55% in size
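qHTS (up to 57 uM final) was run with 24 h compound exposure of reporter cells at 37 °C. Each well was multiplexed: SteadyGlo luminescence measured ATXN2-luciferase expression after a fluorogenic Gly-Phe-AFC viability readout (25 uM final).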
Hits are given with their value; - = inactive; ? = inconclusive; . = no result shown; [ ] = remark or other dose. Rows were chosen to be rich in hits. Some 6.3% of all compounds tested hit in one or more screens of this group. Calls follow the shape of the dose curve; as a rule, active = well fitted curve in the direction sought with a large enough effect; inconclusive = small, poorly fitted or top-dose-only effect, or another doubt; inactive = no such curve, though single readings can be large; an effect the other way counts as inactive or inconclusive.

SMILES | S2 tox | HepG2 tox | TGFb inhibitor | Gal4-VP16 FLuc | RORg inh | ATXN2 expr inh
CCN(CC)CCCNC(=O)CCCn1c(=O)[nH]c2ccc(Br)cc2c1=O | - | - | - | . | . | -
CC/C=C/C(=O)N1CC2(CC(c3cccc(NC(=O)COc4ccc(Cl)cc4)c3)=NO2)C[C@H]1C(N)=O (some centres undefined) | - | - | - | ? | - | -
CNc1nc2ccccc2n1CC(=O)c1ccccc1 | - | - | - | - | - | -
COc1ccccc1CNS(=O)(=O)c1ccc2c(c1)NC(=O)CC(=O)N2 | - | - | - | . | . | -
S=c1[nH]c(-c2ccccc2)cn1/N=C/c1cccc2ccccc12 | ? | - | - | ? | 2.5µM | -
CCCCn1c(NC(=O)c2ccccc2)nc2ccccc21 | - | - | ? | 2.2µM | 1.1µM | -
COc1cc(OC)cc(C(=O)Nc2nc3ccccc3[nH]2)c1 | - | - | - | 5.6µM | 3.2µM | -
N=C1/C(=C/c2cccn2Cc2ccc(Cl)cc2)C(=O)N=C2SC=CN12 | ? | - | - | 5µM | 4µM | -
CCOc1ccc(CCNC(=O)C2CCN(c3ncnc4c3nc3n4CCCCC3)CC2)cc1 | . | - | - | . | . | .
Nc1ccccc1S(=O)(=O)Nc1cccc2cccnc12 | . | . | . | 2.24µM | 1.58µM | .
O=S(=O)(NCc1nc2cccnc2n1Cc1ccccc1)c1ccc2c(c1)CCCC2 | . | - | ? | . | . | .
COCCn1c(=S)[nH]c2cc(C(=O)N3CC(C)CC(C)C3)ccc2c1=O (centres undefined) | - | - | - | ? | 11µM | -
Cc1ccn2cc(CSc3ccccc3N)nc2c1 | - | - | - | - | 13µM | -
Fc1ccc(/C=N/n2c(C3CCCCC3)n[nH]c2=S)cc1 | ? | - | ? | 7.9µM | 3.5µM | -
CCOC(=O)C1CCN(C(=S)Nc2cccc(C)c2C)CC1 | - | - | - | - | 11.2µM | -
Cc1ccc(S(=O)(=O)N2C[C@H]3C(=O)C[C@@H](c4cccc(Cl)c4)N(S(=O)(=O)c4ccc(C)cc4)[C@H]3C[C@H]2c2cccc(Cl)c2)cc1 | - | - | - | . | . | -
O=S(=O)(NCCc1csc(-c2ccc(F)cc2)n1)c1ccc(Cl)cc1 | ? | - | ? | . | . | 15.8µM
O=C(N/N=C/c1ccc(Br)s1)c1cccs1 | - | - | - | 5.01µM | 3.16µM | -
CC(C)NC(=O)[C@H]1C[C@@H]1[C@H](NC(=O)OCc1ccccc1)c1ccccc1 | . | . | . | - | - | .
O=C(c1cccs1)c1ccc(-c2cccs2)s1 | - | - | - | 13µM | - | -
COCCCNC(=S)N(CCO)Cc1cc2cc3c(cc2[nH]c1=O)OCO3 | - | - | - | - | - | -
CC1(C)CC(CC(=O)NNc2nc(-c3ccccc3)cs2)C(=O)O1 (centres undefined) | - | - | - | - | - | -
Cc1[nH]n(-c2ccccc2)c(=O)c1C=NCC1CCCO1 (centres undefined) | - | - | - | - | - | .
CC1(Oc2cccc(F)c2)CCN(Cc2csc3ccccc23)C1 (centres undefined) | - | - | - | . | . | -
Cc1ccc(NC(=S)N(CCN2CCOCC2)Cc2ccccc2F)cc1Cl | - | - | - | ? | 10µM | -
SMILES | S2 tox | HepG2 tox | TGFb inhibitor | Gal4-VP16 FLuc | RORg inh | ATXN2 expr inh
C=CCc1c(C)nc(C)nc1N/N=C/c1ccccc1O | ? | - | ? | 5µM | ? | -
O=C(N/N=C/c1c[nH]c2ccccc12)c1sc2ccccc2c1Cl | - | - | - | ? | ? | -
Cc1ccc(S(=O)(=O)NCCc2csc(-c3cccc(F)c3)n2)cc1 | ? | - | ? | . | . | ?
O=C(N/N=C/c1cc([N+](=O)[O-])ccc1O)c1ccc(COc2ccc3c(c2)CCC3)o1 | ? | - | 4.5µM | 1.4µM | 2.2µM | 7.9µM
COC(=O)/C=C1/S/C(=N/NC(=O)c2ccccc2C)NC1=O | - | - | - | ? | ? | -
Cc1ccc(-c2cc(-c3ccccc3Cl)[nH]n2)c(O)c1 | - | - | ? | ? | ? | -
CCc1ccc(OCC(=O)NC(NC(=S)Nc2ccccc2OC)C(Cl)(Cl)Cl)cc1 (centres undefined) | - | - | ? | ? | ? | -
O=C1CSC(=S)N1/N=C/c1ccc(C(F)(F)F)cc1 | - | - | - | - | ? | -
CN(C(=S)NC(=O)C1CCCC1)c1ccccc1 | ? | - | ? | . | . | .
Cc1ccc2nc(-c3ccc(Cl)cc3)c(CC3CCCCC3)n2c1 | ? | - | - | . | . | -
Cc1cc(-n2[nH]c(C)c(C)c2=O)nc(-c2ccccc2O)n1 | - | - | - | ? | 11.2µM | ?
CCc1nnc(SCC(=O)N(CC)c2ccccc2)c2cc3oc(C)cc3n12 | . | - | ? | . | . | .
O=C(N/N=C/c1ccc(Cl)s1)c1ccccc1[N+](=O)[O-] | - | - | - | 7.1µM | 6.3µM | -
CSc1ccccc1NC(=O)c1ccccn1 | - | - | - | 1.3µM | 0.45µM | -
CC1CCCCN1c1nc(-c2ccc(C(C)(C)C)cc2)nc2ccccc12 (centres undefined) | . | - | . | . | . | .
COc1cc(=O)n2c(c1C(=O)N(C)Cc1cscn1)CCN(Cc1c(C)[nH]c3ccccc13)CC2 | - | . | . | . | . | .
O=C(NCCc1nc2ccccc2n1CCOc1ccccc1)C1CCCCC1 | . | - | ? | . | . | .
COc1ccc(CCNC(=O)c2ccc3c(c2)N(Cc2ccc(Cl)cc2)CCS3)c(OC)c1 | - | - | - | . | . | -
O=C(NC1CCCC1)c1ccc(CSc2nc3cccnc3n2Cc2ccccc2)cc1 | - | - | 18µM | . | . | -
O=C(Nc1ccc(F)c(Cl)c1)c1cc(S(=O)(=O)N2CCCc3ccccc32)ccc1F | . | - | ? | . | . | .
O=C(CCl)N(c1ccccc1)c1ccccc1 | . | 11µM | ? | ? | 14µM | ?
S=c1nn[nH]n1C12CC3CC(CC(C3)C1)C2 | - | - | ? | 7.1µM | 2.5µM | -
CCc1cccc(OCC(=O)Nc2ccc(S(=O)(=O)Nc3cc(C)nc(C)n3)cc2)c1 | - | - | - | . | . | -
Cc1ccc2cccc(N=Cc3c(C)[nH]n(-c4ccccc4)c3=O)c2n1 | - | - | ? | 1µM | 1µM | 28µM
